From PubChem BioAssay (NCI)
The panel holds about 83,000 compounds, 20% with a hit somewhere; the sample as a whole holds those more often.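 Note: values are percent growth. 100 is the growth of untreated cells, values between 100 and 0 indicate rising inhibition; between -100 and 0 indicates cell death.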 Activity calls are given as the source filed them. How the source made its calls: active means growth percent below 10; inactive means the rest.

What was measured:
Assay in all cases: NCI-60 one-dose screen, 48 h (100 = growth as untreated, 0 = no growth, -100 = all killed)
Conditions in all cases: 10 µM unless noted
SR leukemia = test system: SR leukemia
RPMI-8226 leukemia = test system: RPMI-8226 leukemia
OVCAR-8 ovarian = test system: OVCAR-8 ovarian
OVCAR-5 ovarian = test system: OVCAR-5 ovarian
OVCAR-4 ovarian = test system: OVCAR-4 ovarian
SK-OV-3 ovarian = test system: SK-OV-3 ovarian
IGROV1 ovarian = test system: IGROV1 ovarian
OVCAR-3 ovarian = test system: OVCAR-3 ovarian
HS 578T breast = test system: HS 578T breast
NCI/ADR-RES ovarian = test system: NCI/ADR-RES ovarian

Measured: growth

Cc1c[n+](Cc2ccc3ccccc3c2)cn1Cc1ccc2ccccc2c1
inactive: OVCAR-5 ovarian 27.1% | SK-OV-3 ovarian 35.3% | HS 578T breast 46.8% | NCI/ADR-RES ovarian 101%
active: SR leukemia -47.2% | RPMI-8226 leukemia -42.4% | OVCAR-8 ovarian 2.04% | OVCAR-4 ovarian -7.39% | IGROV1 ovarian -16.3% | OVCAR-3 ovarian -2.44%

O=C(Nc1ccc(Oc2cccc(F)c2)c(Cl)c1)c1cccnc1
inactive: SR leukemia 23.8% | RPMI-8226 leukemia 15.8% | OVCAR-8 ovarian 34.6% | OVCAR-5 ovarian 72.6% | OVCAR-4 ovarian 46.2% | SK-OV-3 ovarian 30% | IGROV1 ovarian 41.8% | HS 578T breast 31.3% | NCI/ADR-RES ovarian 13.9%
active: OVCAR-3 ovarian 6.97%

O=C1/C=C/[C@@H](O)[C@@H]2C[C@@H](O)C[C@H]2/C=C/CCC[C@H](CCc2ccccc2)O1
inactive: RPMI-8226 leukemia 10.7% | OVCAR-8 ovarian 14.4% | OVCAR-5 ovarian 19.8% | OVCAR-4 ovarian 24.9% | SK-OV-3 ovarian 28.2% | IGROV1 ovarian 14.7% | HS 578T breast 47.8%
active: SR leukemia 9.67% | OVCAR-3 ovarian -42.1% | NCI/ADR-RES ovarian 5.65%

N=C(N)c1ccc(-c2ccc(-c3ccc(Cl)c(Cl)c3)s2)nc1
active: SR leukemia 3.84% | RPMI-8226 leukemia -8.11% | OVCAR-8 ovarian -19.9% | IGROV1 ovarian -40.6% | OVCAR-3 ovarian -77.8%
inactive: OVCAR-5 ovarian 20.1% | OVCAR-4 ovarian 16.3% | SK-OV-3 ovarian 86.6% | HS 578T breast 67.6% | NCI/ADR-RES ovarian 82.9%

Cc1ccc2c(Cn3cc(CSc4nc5ccccc5o4)nn3)cc(=O)oc2c1
inactive: SR leukemia 99.6% | RPMI-8226 leukemia 100% | OVCAR-8 ovarian 97.4% | OVCAR-5 ovarian 116% | OVCAR-4 ovarian 107% | SK-OV-3 ovarian 81% | IGROV1 ovarian 107% | OVCAR-3 ovarian 115% | HS 578T breast 107% | NCI/ADR-RES ovarian 99.3%

NC(Cc1ccc(O)c([N+](=O)[O-])c1)C(=O)O (stereo not given)
inactive: SR leukemia 89.1% | RPMI-8226 leukemia 95% | OVCAR-8 ovarian 103% | OVCAR-5 ovarian 107% | OVCAR-4 ovarian 95.2% | SK-OV-3 ovarian 115% | IGROV1 ovarian 85% | OVCAR-3 ovarian 105% | HS 578T breast 98.4% | NCI/ADR-RES ovarian 99%

O=c1c2ccccc2n2cnc3ccc(Cl)c1c32
inactive: SR leukemia 44.9% | RPMI-8226 leukemia 98.6% | OVCAR-8 ovarian 78.1% | OVCAR-5 ovarian 81.6% | OVCAR-4 ovarian 82.6% | SK-OV-3 ovarian 69.8% | IGROV1 ovarian 55.5% | OVCAR-3 ovarian 85.2% | HS 578T breast 84.8% | NCI/ADR-RES ovarian 86.7%

COc1ccc(C(=O)/C=C/c2c(C(F)(F)F)nc3ccccn23)cc1OC
active: SR leukemia -9.91% | RPMI-8226 leukemia 6.41% | OVCAR-5 ovarian 9.01% | OVCAR-4 ovarian 5.92% | OVCAR-3 ovarian -51.3% | HS 578T breast 4.59% | NCI/ADR-RES ovarian -22.7%
inactive: OVCAR-8 ovarian 10.9% | SK-OV-3 ovarian 17.3% | IGROV1 ovarian 17.3%

C=CCSc1nnc(NC(=O)CCl)s1
inactive: SR leukemia 88.4% | RPMI-8226 leukemia 73% | OVCAR-8 ovarian 92.5% | OVCAR-5 ovarian 120% | OVCAR-4 ovarian 73.2% | SK-OV-3 ovarian 119% | IGROV1 ovarian 81.6% | OVCAR-3 ovarian 94.8% | HS 578T breast 93.7% | NCI/ADR-RES ovarian 93%

CCCCCCCCCCC(CN(CC)CC)C(O)c1ccccc1 (stereo not given)
inactive: OVCAR-8 ovarian 53.6% | OVCAR-5 ovarian 49.7% | OVCAR-4 ovarian 47.5% | SK-OV-3 ovarian 54.9% | IGROV1 ovarian 40.7% | OVCAR-3 ovarian 37.7% | HS 578T breast 45% | NCI/ADR-RES ovarian 33.6%
active: SR leukemia -17.6% | RPMI-8226 leukemia 9.59%

O=C(Nc1nc2cc(C(=O)N3CCN(C(c4ccccc4)c4ccccc4)CC3)ccc2o1)c1ccc(NC2CCCCC2)c([N+](=O)[O-])c1
inactive: SR leukemia 49.1% | RPMI-8226 leukemia 40.1% | OVCAR-8 ovarian 37.8% | OVCAR-5 ovarian 72.5% | OVCAR-4 ovarian 38.8% | SK-OV-3 ovarian 73.8% | IGROV1 ovarian 51.1% | OVCAR-3 ovarian 52.8% | HS 578T breast 76% | NCI/ADR-RES ovarian 35.3%

CCCCNCCCCCNc1cc(OC)cc2cccnc12
inactive: SR leukemia 71.1% | RPMI-8226 leukemia 76.9% | OVCAR-8 ovarian 99.3% | OVCAR-5 ovarian 91.4% | OVCAR-4 ovarian 60.1% | SK-OV-3 ovarian 95.2% | IGROV1 ovarian 118% | OVCAR-3 ovarian 107% | HS 578T breast 99% | NCI/ADR-RES ovarian 95.9%

Nc1[nH]n2cc(-c3ccccc3)nc2c1N=Nc1ccc(S(N)(=O)=O)cc1
active: RPMI-8226 leukemia 5.77% | HS 578T breast 5.14%
inactive: SR leukemia 13.3% | OVCAR-8 ovarian 36.6% | OVCAR-5 ovarian 65.4% | OVCAR-4 ovarian 36.9% | SK-OV-3 ovarian 13.3% | IGROV1 ovarian 15.3% | OVCAR-3 ovarian 46.8% | NCI/ADR-RES ovarian 90%

O=C1/C(=C/c2cccc(F)c2)CN(C(=O)C(Cl)Cl)C/C1=C\c1cccc(F)c1
active: SR leukemia -15.8% | RPMI-8226 leukemia -31.3% | OVCAR-8 ovarian -48.3% | OVCAR-5 ovarian -63.6% | OVCAR-4 ovarian -36.9% | IGROV1 ovarian -77.2% | OVCAR-3 ovarian -92.2% | HS 578T breast -13.7% | NCI/ADR-RES ovarian -3.11%
inactive: SK-OV-3 ovarian 29.8%

COC(=O)c1cc(N=C2NC(=O)/C(=C/C=C/c3ccccc3)S2)ccc1O
active: NCI/ADR-RES ovarian 5.59%
inactive: SR leukemia 27.5% | RPMI-8226 leukemia 18.8% | OVCAR-8 ovarian 25.6% | OVCAR-5 ovarian 71% | OVCAR-4 ovarian 58.9% | SK-OV-3 ovarian 33.3% | IGROV1 ovarian 37.6% | OVCAR-3 ovarian 18.7% | HS 578T breast 35.3%

Fc1ccc(CNc2c3ccccc3nc3ccccc23)c(F)c1
inactive: SR leukemia 25.2% | RPMI-8226 leukemia 28.3% | OVCAR-8 ovarian 40.2% | OVCAR-5 ovarian 51.7% | SK-OV-3 ovarian 59.8% | IGROV1 ovarian 35.7% | OVCAR-3 ovarian 70.2% | HS 578T breast 75.4% | NCI/ADR-RES ovarian 36.2%
active: OVCAR-4 ovarian -8.19%

CCOC(=O)C(=O)C(C(=O)OCC)c1ccccc1 (stereo not given)
inactive: SR leukemia 94.7% | RPMI-8226 leukemia 94.3% | OVCAR-8 ovarian 120% | OVCAR-5 ovarian 106% | OVCAR-4 ovarian 106% | SK-OV-3 ovarian 110% | IGROV1 ovarian 122% | OVCAR-3 ovarian 120% | HS 578T breast 94.2% | NCI/ADR-RES ovarian 109%

Cc1ccccc1/C=C/C(=O)c1cccc(OCCCCOc2cccc(C(=O)/C=C/c3ccccc3C)c2)c1
active: RPMI-8226 leukemia -6.51%
inactive: SR leukemia 74.4% | OVCAR-8 ovarian 97.6% | OVCAR-5 ovarian 103% | OVCAR-4 ovarian 87.1% | SK-OV-3 ovarian 107% | IGROV1 ovarian 96.6% | OVCAR-3 ovarian 104% | HS 578T breast 106% | NCI/ADR-RES ovarian 99.1%

N#Cc1c(-c2ccccc2)cc(-c2ccccc2)n(CCCC(=O)Nc2ccccc2N)c1=O
inactive: SR leukemia 22.4% | RPMI-8226 leukemia 48.9% | OVCAR-8 ovarian 69.1% | OVCAR-5 ovarian 95% | OVCAR-4 ovarian 91.9% | SK-OV-3 ovarian 95.6% | IGROV1 ovarian 51.7% | OVCAR-3 ovarian 26.2% | HS 578T breast 43.5% | NCI/ADR-RES ovarian 39.5%

N#Cc1nc(-c2ccccc2)oc1S(=O)(=O)N1CCN(c2ccccc2)CC1
inactive: SR leukemia 14.7% | RPMI-8226 leukemia 63.4% | OVCAR-8 ovarian 81.3% | OVCAR-5 ovarian 112% | OVCAR-4 ovarian 99.5% | SK-OV-3 ovarian 105% | IGROV1 ovarian 78.9% | OVCAR-3 ovarian 111% | HS 578T breast 102% | NCI/ADR-RES ovarian 97.5%

CCOc1ccccc1Cn1ccnc1CCc1c(Cl)c(O)cc(O)c1C(=O)OC
inactive: SR leukemia 91.5% | RPMI-8226 leukemia 86.9% | OVCAR-8 ovarian 97.7% | OVCAR-5 ovarian 95.8% | OVCAR-4 ovarian 114% | SK-OV-3 ovarian 91.9% | IGROV1 ovarian 94.8% | OVCAR-3 ovarian 106% | HS 578T breast 107% | NCI/ADR-RES ovarian 93.5%

O=C1NC(=O)C(Cc2ccc(OCc3ccc(-c4ccc(Cl)cc4Cl)cc3)cc2)S1 (stereo not given)
inactive: SR leukemia 29.3% | RPMI-8226 leukemia 38.5% | OVCAR-8 ovarian 42.6% | OVCAR-5 ovarian 80.6% | OVCAR-4 ovarian 47.4% | SK-OV-3 ovarian 61.8% | IGROV1 ovarian 52.2% | OVCAR-3 ovarian 65.7% | HS 578T breast 65.1% | NCI/ADR-RES ovarian 22.7%

Cn1ccnc1C(=O)/C=C/c1ccc(C(=O)Nc2ccccc2O)cc1
inactive: OVCAR-8 ovarian 18.6% | OVCAR-5 ovarian 79.3% | OVCAR-4 ovarian 36.4% | SK-OV-3 ovarian 54.7% | IGROV1 ovarian 30.9% | HS 578T breast 78.9% | NCI/ADR-RES ovarian 23.7%
active: SR leukemia -21.2% | RPMI-8226 leukemia -11.9% | OVCAR-3 ovarian -17.9%

CC(=O)O[C@@H]1C[C@]2(C(C)C)O[C@@]1(C)[C@@H]1CCC(C)=C1[C@@H]2OC(=O)/C=C/c1ccccc1
inactive: SR leukemia 73.6% | RPMI-8226 leukemia 76.6% | OVCAR-8 ovarian 67.5% | OVCAR-5 ovarian 98.1% | OVCAR-4 ovarian 79.1% | SK-OV-3 ovarian 89.3% | IGROV1 ovarian 94.9% | OVCAR-3 ovarian 89.7% | HS 578T breast 20% | NCI/ADR-RES ovarian 71.9%

C#COc1cccc(Nc2c(C#N)cnc3ncc(NC(=O)CCl)cc23)c1
active: RPMI-8226 leukemia -18.2% [6.25 µM] | OVCAR-3 ovarian 7.58% [6.25 µM]
inactive: SR leukemia 10.2% [6.25 µM] | OVCAR-8 ovarian 32.2% [6.25 µM] | OVCAR-5 ovarian 42.9% [6.25 µM] | OVCAR-4 ovarian 54.5% [6.25 µM] | SK-OV-3 ovarian 60.4% [6.25 µM] | IGROV1 ovarian 14.1% [6.25 µM] | HS 578T breast 66.8% [6.25 µM] | NCI/ADR-RES ovarian 76.5% [6.25 µM]

c1ccc(-c2oc(-c3ccccc3)c(CN3CCCCC3)c2CN2CCCCC2)cc1
active: SR leukemia -2.07% | RPMI-8226 leukemia -6.38%
inactive: OVCAR-8 ovarian 33% | OVCAR-5 ovarian 50.3% | OVCAR-4 ovarian 11.9% | SK-OV-3 ovarian 52.3% | IGROV1 ovarian 44.7% | OVCAR-3 ovarian 23.4% | HS 578T breast 34.3% | NCI/ADR-RES ovarian 39.8%
